Results reported in PubChem BioAssay AID652154 (Broad Institute, 2013).
Where “and” joins values, the source holds several entries; their conditions need not be identical. Identical values can stand only once. Screen size: about 360,000 compounds; about 4,200 (1.2%) were called active. This is one part of a sample in which actives are shown more often than they occur.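 The calls were made as follows: active = mean replicate inhibition at least 60% with every replicate also reaching 60%; inconclusive = only one of the two criteria is met; inactive = mean below 60% and not all replicates reaching 60%.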

Assay: inhibitors of PAX8-driven TPO luciferase reporter, primary screen, RMG-I cells, single concentration (AID 652154);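 also: luciferase light reporting Pax8 driven TPO promoter activity; plate controls were median of neutral control wells for no effect and mitoxantrone controls for full effect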
Details: SteadyGlo, 24 h, at 12.6 µM, hits give high values

Row | SMILES | inhibition
1 | O=c1[nH]c2ccccc2n1C1CCN(C(c2ccnc3ccccc23)c2nnnn2Cc2ccccc2)CC1 (stereo not given) | -10.5% (inactive)
2 | COc1cccc(C(c2nnnn2-c2ccc3c(c2)OCCO3)N2CCC3(CC2)C(=O)NCN3c2ccccc2)c1OC (stereo not given) | -8.19% (inactive)
3 | COC(=O)[C@@H]1[C@@H](CO)[C@@H]2Cn3c(ccc(-c4cccc(C(=O)N(C)C)c4)c3=O)[C@H]1N2C(=O)NC(C)C | -0.877% (inactive)
4 | O=C(Cc1ccccc1)N1CCCCN2[C@H](C1)[C@H](c1ccc(C#CC3(O)CCCC3)cc1)[C@@H]2CO | 12.4% (inactive)
5 | Brc1ccc2c(c1)CNCc1cnnn1-2 | -19.7% (inactive)
6 | N#Cc1cccc(-c2ccc([C@H]3[C@@H](CO)N4CCCCN(C(=O)Cc5cccnc5)C[C@@H]34)cc2)c1 | -12% (inactive)
7 | COC(=O)[C@@H]1[C@@H](CO)[C@@H]2Cn3c(ccc(-c4ccc(F)cc4)c3=O)[C@H]1N2C(C)=O | -4.95% (inactive)
8 | COc1ccc(-n2nnnc2C(c2cccc3ccccc23)N2CCC(n3c(=O)[nH]c4ccccc43)CC2)cc1 (stereo not given) | 63.7% (active)
9 | COC(=O)[C@H]1[C@H](CO)[C@H]2Cn3c(ccc(-c4cccc(F)c4)c3=O)[C@@H]1N2Cc1ccccc1 | 7.46% (inactive)
10 | CN(C)CC1Oc2ccccc2OC1(O)c1ccccc1 (stereo not given) | 78.4% (active)
11 | O=c1[nH]c2ccccc2n1C1CCN(C(c2ccccc2)c2nnnn2Cc2ccccc2)CC1 (stereo not given) | 82.1% (active)
12 | COc1cccc(-c2ccc([C@H]3[C@H]4CN(C(=O)Cc5ccncc5)CCCCN4[C@H]3CO)cc2)c1 | 47.9% (inactive)
13 | CCOC(=O)[C@@H]1[C@@H]2NC(=O)N[C@@]1(C)Oc1ccccc12 | 8.82% (inactive) and -6.19% (inactive)
14 | COC(=O)C1=C(c2ccc(OCc3ccccc3)cc2)C[C@@H]2CC[C@H]1N2C(=O)NCc1cccc(F)c1 | 5.35% (inactive)
15 | COc1cccc(-c2ccc3n(c2=O)C[C@@H]2[C@@H](CO)[C@H](C(=O)O)[C@H]3N2C(=O)c2cnccn2)c1 | 1.83% (inactive)
16 | O=C(Cc1ccccc1)N1CCCCN2[C@H](CO)[C@H](c3ccc(C#Cc4ccccc4)cc3)[C@H]2C1 | 0.0955% (inactive)
17 | COc1cc(OC)cc(C(=O)NCCN2CCC3(CC2)C(=O)NCN3c2ccccc2)c1 | -21.4% (inactive)
18 | C/C=C/c1ccc(C2[C@@H]3CN(Cc4cncnc4)C[C@H]2N3)cc1 (stereo not given in full) | -5.53% (inactive)
19 | CCC(C)(O)C(=O)OC1C(=O)OC2CC3C(C)=CC(=O)C(O)C3(C)C3C4(O)OCC23C1C(C)C4O (stereo not given) | 96.4% (active)
20 | COc1ccc(C#Cc2ccc([C@H]3[C@H](CO)N4CCCCN(C(=O)Cc5ccccc5)C[C@@H]34)cc2)cc1 | -13.5% (inactive)
